Compounds with a hit are over-represented: about 0.72% of the library has one in this group of screens.
PKA-R2B act: activators of human PKA-R2B complex; P22694+P31323; PKA-R2B holoenzyme dissociation, Cy5-IP20 fluorescence polarization; R2B truncated from residue 108, S112A mutant; 0% DMSO only, 100% 113 µM cGMP; activation, % at 11.4 µM; actives 0.079% (n = 340,000); AID 504700;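 active means activation above a cutoff set at the mean over all compounds plus 3 SD, cut at about 18% in these data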;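 further: higher means more holoenzyme dissociation and a rise in polarization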
Target sequence (P31323 whole entry, looked up, other chains not shown, the tested form may be a part): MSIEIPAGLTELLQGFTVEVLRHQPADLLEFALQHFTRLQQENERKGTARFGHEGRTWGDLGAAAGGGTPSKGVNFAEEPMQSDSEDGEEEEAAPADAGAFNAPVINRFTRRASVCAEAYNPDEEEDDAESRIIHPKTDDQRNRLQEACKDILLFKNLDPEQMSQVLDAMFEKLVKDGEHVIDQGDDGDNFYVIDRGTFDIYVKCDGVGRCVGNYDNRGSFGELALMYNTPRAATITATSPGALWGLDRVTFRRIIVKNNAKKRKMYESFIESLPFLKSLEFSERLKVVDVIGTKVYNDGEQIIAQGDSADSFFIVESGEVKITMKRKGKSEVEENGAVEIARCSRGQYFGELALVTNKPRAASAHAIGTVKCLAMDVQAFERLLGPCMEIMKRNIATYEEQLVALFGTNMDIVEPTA
PKA-R1A act: PKA-R1A complex activation; P00514+P68181; PKA-R1A dissociation, Cy5-IP20 fluorescence polarization; scaled: DMSO 0%, 113 µM cGMP 100%; activation, % at 11.4 µM; actives 0.083% (n = 340,000);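 active means percent activation above the mean of all tested compounds plus 3 SD, cut at about 19% in these data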;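 further: higher means more PKAc released from R1A so a rise in polarization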
PolyA inhibitor: yeast polyadenylation inhibition; S. cerevisiae SKY197-pL101 polyadenylation reporter, beta-gal luminescence; efflux-impaired pdr1/pdr3 knockout yeast; score 100 = 6 SD above DMSO; activity score, % at 12 µM; actives 0.02% (n = 300,000); AID 1875;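 active means lowest replicate activity score at least 50, where 100 means six control SD above control mean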;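 further: yeast exposed to compound for 9 h at 30 °C; higher score means more reporter readthrough which indicates perturbed polyadenylation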
Neddylation inh: inhibitors of human cullin neddylation | P61081+Q13564 | TR-FRET cullin neddylation, biochemical | calls only at 25 µM | actives 0.58% (n = 360,000); in the data active means inhibition above about 36%
Neddyl conf: confirmation of human cullin neddylation inhibitors | shares compounds with Neddylation inh | TR-FRET cullin neddylation biochemical assay | calls only at 25 µM | actives 13% (n = 1,800); in the data active means inhibition above about 40%;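 further: neddylation substrate is the cullin 1 ring ligase complex with SKP2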
Active calls of the source: *; i = inactive; x = no result given; + = active, no number.

SMILES	PKA-R2B act	PKA-R1A act	PolyA inhibitor	Neddylation inh	Neddyl conf
c1coc(CNc2nc(N3CCCCC3)nc3ccccc23)c1	2	1	-10	+	i
CC(=O)O/N=C/c1c(NCc2ccccc2)nc2c(C)cccn2c1=O	x	x	-10	i	x
COc1ccc(Cn2c(N)c(C#N)c3nc4ccccc4nc32)cc1OC	1	9	14	+	x
COc1cc2c(cc1OC)-c1cc(NC3CCCC3)nc(=O)n1CC2	-2	5	-4	+	i
CC(C)C(=O)N1CCN(c2nc(-c3ccccc3)c3c(c2C#N)CCCC3)CC1	0	-5	-15	x	x
Cc1ccc(-c2cc(-c3n[nH]c(=S)o3)c3ccccc3n2)cc1	-7	-2	-15	+	x
COc1ccc(-c2cnc3ccccc3n2)cc1NC(=O)CNC(=O)c1ccccc1	10	-10	1	+	i
CC(C)NC(=O)N(C)C[C@@H]1Oc2ccc(NC(=O)CCN3CCOCC3)cc2CC(=O)N([C@@H](C)CO)C[C@@H]1C	-14	-5	x	i	x
CN1C(=O)c2ccccc2N(C)C1c1cccc(O)c1 (stereo not given)	-7	-9	-10	x	x
Cc1ccc(-n2nc3cc(C)c(N)cc3n2)cc1	-1	13	-1	x	x
CSCC[C@H](NC(=O)Nc1ccc(OC(F)(F)F)cc1)C(=O)O	-4	-9	8	i	x
COc1ccc(N(CC(=O)N/N=C/c2ccccc2F)S(=O)(=O)c2ccccc2)cc1	4	-13	-14	i	x
O=C(COC(=O)Cc1ccc(S(=O)(=O)N2CCOCC2)s1)Nc1ccccc1	-7	-4	x	i	x
O=C(CCc1ccccc1)Nc1nnc(-c2ccccn2)o1	2	-9	10	+	+
CCOC(=O)CC1CCCCN1C(=O)c1cc(COc2cccc3cnccc23)on1 (stereo not given)	2	9	1	+	x
C[C@H](NC(=O)[C@H]1N2C(=O)c3ccccc3C2SC1(C)C)C(=O)N1CCC[C@H]1C(=O)O (stereo not given in full)	-2	-8	9	i	x
O=c1cc(-c2ccco2)oc2ccccc12	-7	-3	x	+	+
COC(=O)c1cc2c(ccn2-c2ccc(F)cc2)n1CC(=O)OC(C)C	3	4	1	+	i
COc1cccc(N2CC(C(=O)Nc3nnc(SCC(=O)Nc4ccc(NC(C)=O)cc4)s3)CC2=O)c1 (stereo not given)	-4	2	2	i	x
COc1ccc(-c2sc(Nc3cccc4ccccc34)n[n+]2C)c(C)c1C	2	-18	x	+	i
Cc1cccn2c(=O)c(/C=N/O)c(NCc3ccccc3)nc12	-7	2	-8	+	x
Cc1ccc(-n2c(SCC(=O)OC(C)C)nnc2-c2ccncc2)cc1	-2	6	9	+	i
CCCc1cc(=O)oc2c(CNc3ccc(OCC)cc3)c(O)ccc12	-3	-10	-6	x	x
Cc1cc(C)n(Cc2ccc(C(=O)NCc3ccco3)o2)n1	6	-2	0	i	x
Cc1cn([C@H]2C[C@H](O)[C@@H](CCC(=O)NCc3ccco3)O2)c(=O)[nH]c1=O	0	-13	x	i	x
SMILES	PKA-R2B act	PKA-R1A act	PolyA inhibitor	Neddylation inh	Neddyl conf
CN(C)Cc1cc(O)c(CN(C)C)cc1O	1	-1	9	+	x
Cc1ccc2oc(-c3ccco3)cc(=O)c2c1	3	-6	-4	+	+
CCc1cc(C(c2ccc(OC)c(OC)c2)N2CCOCC2)c(NC(=O)c2ccccc2)s1 (stereo not given)	10	9	-4	+	i
CCCc1cc(=O)oc2c(C)c(OCC(=O)N3CCC(C(N)=O)CC3)ccc12	2	-10	0	i	x
CCOCCCn1c(=NC(=O)c2cccnc2)c(C(=O)OCC)cc2c(=O)n3ccccc3nc21	-14	1	18	x	+
Cn1c(=O)c(Cc2ccccc2)c(O)c2ccccc21	7	-6	18	i	x
O=c1[nH]c(=O)c2nc(-c3ccc(Cl)cc3)cnc2[nH]1	0	-6	24	i	x
C[C@H](CO)N1C[C@H](C)[C@H](CN(C)C(=O)Nc2ccc3c(c2)OCCO3)OCc2cnnn2CCCC1=O	-5	-16	x	i	x
COc1cc(/C=C/C(=O)Nc2ccc(N3CCCCC3)c(S(=O)(=O)Nc3ccccc3Cl)c2)cc(OC)c1OC	6	-1	-19	+	i
CN(C)CCN(Cc1ccccc1)C(=O)C1CCN(c2ncnc3c2nc2n3CCCCC2)CC1	9	-2	-20	+	i
CC(C)NC(=O)C1(C)CSCC(=O)N1Cc1cccs1 (stereo not given)	x	x	x	i	x
Cc1ccc(/C=N/NC(=O)c2ccoc2C)o1	-5	-7	7	i	x
CCCNC(=O)C1(C)CCCN(Cc2cccc3ccccc23)C1 (stereo not given)	x	x	x	i	x
CCCc1c(O)c2ccccc2[nH]c1=O	-3	2	-13	+	i
C/C(CC(=O)Nc1ccc2ccccc2c1)=N\NC(=O)c1cnccn1	3	-1	2	i	x
COc1ccc(NC(=O)c2cc3c(COC(C)=O)cnc(C)c3oc2=Nc2cccc(C(=O)O)c2)c(OC)c1	-3	19*	4	i	x
COc1ccc2oc(=O)cc(CN3CCN(Cc4ccc(OC)c(OC)c4OC)CC3)c2c1	0	-7	-1	i	x
CCOC(=O)c1ccc(-c2ccc(/C=N/NC(=O)CN(c3ccccc3Cl)S(C)(=O)=O)o2)cc1	-4	3	11	+	i
O=C(CCNC(=O)c1ccc(Cl)cc1)Nc1cccc(S(=O)(=O)N2CCCCC2)c1	9	-11	x	i	x
NC(=O)c1cccc(N=Cc2cc(Cl)cc(Cl)c2O)c1	-5	1	-13	+	i
COC1=CC(=O)C[C@@H](C)[C@]12Oc1c(Cl)c(OC)cc(OC)c1C2=O	0	1	-11	+	x
CCCCN(CC)C(=O)c1cc2cc3ccc(OC)cc3nc2o1	3	-2	-6	+	x
COc1ccc(NC(=O)c2ccc3c(c2)NC(=O)CS3)cc1	1	3	x	i	x
O=C(COc1ccccc1)Nc1nnc(-c2ccc(Cl)s2)o1	-6	-13	14	+	i
Nc1nc(-c2ccc(S(=O)(=O)N3CCCCC3)cc2)cs1	-5	-5	x	+	x
COc1ccc(CCn2c(N)c(C#N)c3nc4ccccc4nc32)cc1OC	1	4	3	i	x

Screening results (PubChem)
